Measured values as given in the supplement of paper PMC13380429.

Each molecule was assayed on Vero E6 infected with SARS-CoV-2 (assay: inhibition of SARS-CoV-2 cytopathic effect; higher = more antiviral protection, active = above 15). Settings: 1 nM; 48 h.

| Structure (SMILES) | inhibition of SARS-CoV-2 cytopathic effect |
| --- | --- |
| O=C(O)COc1ccc(/C=C2\SC(=O)NC2=O)cc1 | 0.12% (inactive) |
| O=S(=O)(c1cccc2cnccc12)N1CCCNCC1 [fasudil] | -2.19% (inactive) |
| Cc1ccc(C(=O)c2cc(O)c(O)c([N+](=O)[O-])c2)cc1 [tolcapone] | -5.06% (inactive) |
| CN(C)[C@@H]1C(O)=C(C(N)=O)C(=O)[C@@]2(O)C(O)=C3C(=O)c4c(O)cccc4[C@@](C)(O)[C@H]3[C@H](O)[C@@H]12 [oxytetracycline] | -0.32% (inactive) |
| O=C(O)C[CH2][Ge](=[O])[O][Ge](=[O])[CH2]CC(=O)O [propagermanium] | -0.42% (inactive) |
| C[C@H]1CCC/C=C/[C@@H]2C[C@H](O)C[C@H]2[C@H](O)/C=C/C(=O)O1 [brefeldin-A] | 0.16% (inactive) |
| COc1ccccc1Oc1c(NS(=O)(=O)c2ccc(C(C)(C)C)cc2)nc(-c2ncccn2)nc1OCCO [bosentan] | -0.62% (inactive) |
| CN1CCN(c2ccc3[nH]c(-c4ccc5[nH]c(-c6ccc(O)cc6)nc5c4)nc3c2)CC1 [pibenzimol] | -0.58% (inactive) |
| CC(C)c1ccc(CC(=O)N2CCC[C@@H](c3cccc(OC(C)(C)C(=O)O)c3)C2)cc1 | 0.54% (inactive) |
| N#Cc1ccc(N2N=C3c4ccc(C(=O)O)cc4CC[C@@H]3[C@@H]2C2CCCC2)cc1Cl | 7.07% (inactive) |
| O=S(=O)(NCC1CC1)c1ccc(Nc2nccc(N3CCCc4cc(O)ccc43)n2)cc1 [pyrintegrin] | 2.46% (inactive) |
| CS(=O)(=O)CCNCc1nc(-c2ccc3ncnc(Nc4ccc(OCc5cccc(F)c5)c(Cl)c4)c3c2)cs1 | 1.4% (inactive) |
| CCN(CCO)CCCC(C)Nc1ccnc2cc(Cl)ccc12 (centres undefined) [hydroxychloroquine] | -0.29% (inactive) |
| Cc1cc(Nc2ncc(Cl)c(Nc3ccccc3S(=O)(=O)C(C)C)n2)c(OC(C)C)cc1C1CCNCC1 [ceritinib] | -0.41% (inactive) |
| CNC[C@H](O)c1cccc(O)c1 [phenylephrine] | 0.59% (inactive) |
| NCCCCCC(O)(P(=O)(O)O)P(=O)(O)O [neridronic-acid] | 0.84% (inactive) |
| CC(C)OC(=O)[C@H](C)N[P@](=O)(CO[C@H](C)Cn1cnc2c(N)ncnc21)Oc1ccccc1 [tenofovir-alafenamide] | -2.51% (inactive) |
| c1ccc2c(c1)sc1ccccc12 [dibenzothiophene] | -0.91% (inactive) |
| CC(C)Nc1nc2cc(Cl)c(Cl)cc2n1[C@H]1O[C@@H](CO)[C@H](O)[C@@H]1O [maribavir] | 2% (inactive) |
| Cc1cc(-c2cc(O)ccc2Cl)cc2nnc(Nc3ccc(OCCN4CCCC4)cc3)nc12 | -1.19% (inactive) |

| Structure (SMILES) | inhibition of SARS-CoV-2 cytopathic effect |
| --- | --- |
| CCn1c(=O)c(-c2ccc(Cl)cc2Cl)cc2cnc(Nc3ccc(N4CCNCC4)c(F)c3)nc21 | -1.29% (inactive) |
| CC=C1C(=O)C[C@H]2[C@@H]3CCC4=CC(=O)CC[C@]4(C)[C@H]3CC[C@]12C | 0.03% (inactive) |
| COc1cc(Nc2nc3ccccc3nc2NS(=O)(=O)c2ccc(NC(=O)c3ccc(C)c(OC)c3)cc2)cc(OC)c1 | 1.14% (inactive) |
| C[C@]12C[C@H](O)[C@H]3[C@@H](CCC4=CC(=O)CC[C@@]43C)[C@@H]1CC[C@@H]2C(=O)CO [corticosterone] | -1.19% (inactive) |
| O=[N+]([O-])O[C@H]1CO[C@H]2[C@@H]1OC[C@H]2O[N+](=O)[O-] [isosorbide-dinitrate] | -1.2% (inactive) |
| Cc1noc2c1-c1ccccc1C(c1ccc(Cl)cc1)=N[C@H]2CC(N)=O | -3.02% (inactive) |
| CCN1CCN(Cc2ccc(Nc3ncc(F)c(-c4cc(F)c5nc(C)n(C(C)C)c5c4)n3)nc2)CC1 [abemaciclib] | -2.71% (inactive) |
| NS(=O)(=O)c1ccc(-n2nc(C(F)(F)F)cc2-c2ccc(Cl)cc2)cc1 | 1.27% (inactive) |
| COC(=O)C1=C(C)N(C)C(C)=C(C(=O)OC)C1c1ccc(C(F)(F)F)cc1 | 1.98% (inactive) |
| Cn1cnc2c(NCc3ccccc3)nc(NCCO)nc21 [olomoucine] | 1.4% (inactive) |
| CCN(CC)CCNc1ccc(CO)c2sc3ccccc3c(=O)c12 [hycanthone] | -3.88% (inactive) |
| C[C@H](Cc1cc2c(c(C(N)=O)c1)N(CCCO)CC2)NCCOc1ccccc1OCC(F)(F)F [silodosin] | 3.7% (inactive) |
| OC[C@@H](O)[C@@H](O)[C@@H](O)CO [ribitol] | 2.52% (inactive) |
| Oc1cc2c(cc1O)CN(C(=S)NCCc1ccc(Cl)cc1)CCC2 [capsazepine] | -5.03% (inactive) |
| Cc1cc(C)c(S(=O)(=O)n2cc(C)cc2C)c(C)c1 | -0.12% (inactive) |
| COc1ccc(-c2ccc3c(N4CCOC[C@@H]4C)nc(N4CCOC[C@@H]4C)nc3n2)cc1CO | -1.08% (inactive) |
| C=C1c2cccc(O)c2C(=O)C2=C(O)[C@]3(O)C(=O)C(C(N)=O)=C(O)[C@@H](N(C)C)[C@@H]3[C@@H](O)[C@H]12 [methacycline] | 1.27% (inactive) |
| Cc1cc(-c2cc(OC(=O)c3ccccc3)ccc2Cl)cc2nnc(Nc3ccc(OCCN4CCCC4)cc3)nc12 | -2.62% (inactive) |
| CO[C@@H]1COCC[C@@H]1N[C@@H]1CC[C@@](C(=O)N2CCc3ncc(C(F)(F)F)cc3C2)(C(C)C)C1 | 0.39% (inactive) |
